Bioassay records from PubChem BioAssay.
This is a sample that favours compounds with a hit; in the whole collection about 2.4% have one here.
WRN helicase inh: qHTS for Inhibitors of WRN Helicase; WRN helicase unwinding, fluorescent forked duplex, kinetic; Potency, µM (highest dose often 114 µM), actives largely listed as inhibitors; actives 0.46% (n = 360,000); also: nearly all actives have a fitted effect of over 55% in size
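Fluorescence dequenching readout, ex 525 nm/em 598 nm, kinetic mode: forked duplex DNA (100 nM final) with adjacent fluorophore and quencher unwound by WRN (20 nM final) with 2 mM ATP. Compound preincubation 15 min, room temperature.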
FEN1 inhibitor: qHTS Assay for the Inhibitors of Human Flap endonuclease 1 (FEN1). P39748. Recombinant FEN1 flap cleavage, fluorescence, 15 min. Potency, µM (titrated, usually from 114 µM), hits mostly inhibitors. actives 0.35% (n = 390,000); also: nearly all actives have a fitted effect of over 65% in size
Target sequence (P39748 whole entry, looked up): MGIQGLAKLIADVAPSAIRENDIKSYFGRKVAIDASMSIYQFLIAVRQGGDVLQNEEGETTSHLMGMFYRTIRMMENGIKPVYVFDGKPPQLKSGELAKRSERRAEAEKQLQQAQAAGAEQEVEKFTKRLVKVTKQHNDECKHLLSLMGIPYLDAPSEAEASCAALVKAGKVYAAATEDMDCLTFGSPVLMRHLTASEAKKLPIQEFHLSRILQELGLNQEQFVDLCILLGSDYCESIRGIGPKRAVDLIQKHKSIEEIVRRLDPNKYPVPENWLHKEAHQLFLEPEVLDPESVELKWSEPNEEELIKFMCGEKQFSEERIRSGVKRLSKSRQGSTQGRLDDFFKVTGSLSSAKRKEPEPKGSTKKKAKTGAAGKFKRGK
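Reaction started by adding substrate (50 nM final) to 10 nM enzyme after 15 min room-temperature compound preincubation. Reads at 0 and 15 min, with data normalized and fitted to a four-parameter Hill equation.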
POLH inh: qHTS for Inhibitors of Polymerase Eta; DNA polymerase eta (Homo sapiens), Q9Y253; recombinant Pol eta, fluorescent DNA replication assay; Potency, µM (highest dose often 114 µM), most hits filed as inhibitors; actives 1.2% (n = 390,000); AID 588591, 2011
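Fluorescent replication assay: 50 nM final substrate added after a 15 min room-temperature compound preincubation with 10 nM enzyme. Signal taken at 0 min and again at 10 min.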
POLK inh: qHTS for Inhibitors of Polymerase Kappa. DNA polymerase kappa (Homo sapiens), Q9UBT6. purified Pol kappa, fluorescent DNA synthesis assay, 10 min. Potency, µM (series often up to 107 µM), actives largely listed as inhibitors. actives 0.53% (n = 400,000). AID 588579, 2011
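Here, compound and 10 nM enzyme are combined for 15 min at room temperature; adding 50 nM substrate (final) starts DNA synthesis, tracked by fluorescence at 0 and 10 min against buffer-only wells.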
Pol beta inh: qHTS Assay for Inhibitors of DNA Polymerase Beta | Potency, µM (top dose mostly 114 µM), most hits filed as inhibitors | P06746 | AID 485314, 2010 | actives 1.3% (n = 340,000) | Pol beta primer extension/strand displacement, fluorescence kinetic
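Enzyme-only controls used 10 nM Pol beta; buffer lacking enzyme served as negative control. Compound preincubated 15 min, then 50 nM substrate added; 0 and 10 min reads at room temperature.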
Pol iota inh: qHTS for Inhibitors of Polymerase Iota | DNA polymerase iota (Homo sapiens), Q9UNA4 | Pol iota fluorescent replication assay, 10 min | Potency, µM (series often up to 115 µM), most hits filed as inhibitors | actives 1% (n = 390,000) | AID 588590, 2011
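Pol iota at 10 nM preincubated 15 min with compounds at room temperature; reaction started with fluorescent substrate, 50 nM final. Fluorescence read kinetically at 0 and 10 min; buffer-only wells as negative control.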
A number is an active result; - = inactive; ? = inconclusive; . = not tested or not shown; [ ] = dose if it differs, or a comment. Calls follow the shape of the dose curve; as a rule, active = well fitted curve in the direction sought with a large enough effect; inconclusive = small, poorly fitted or top-dose-only effect, or another doubt; inactive = no such curve, though single readings can be large; an effect the other way counts as inactive or inconclusive.

SMILES | WRN helicase inh | FEN1 inhibitor | POLH inh | POLK inh | Pol beta inh | Pol iota inh
CN(C)c1ccc(/C=C/c2ccnc3ccccc23)cc1Br | . | - | . | - | . | -
C=C/C(C)=C/[C@@]1(C)SC(=O)C(C)=C1O | . | . | 14µM | . | 25µM | ?
Cc1ccccc1C(=O)O/N=C(\N)c1ccc([N+](=O)[O-])cc1 | - | - | - | - | - | -
N#CC1=C(S)N(c2ccccc2)C(c2ccc(-c3ccccc3Cl)o2)NC1=O (configuration not stated) | - | - | 45µM | - | - | -
COc1ccccc1/C=C/C=N/n1c(-c2n[nH]c3c2CCC3)n[nH]c1=S | - | - | ? | - | 7.9µM | -
Cn1cccc1-c1cc(C(=O)N/N=C/c2ccc([N+](=O)[O-])cc2)[nH]n1 | - | - | - | - | - | -
COc1cccc(Nc2nc3cc(Cl)c(Cl)cc3nc2-n2nc(C)cc2C)c1 | . | - | - | - | - | -
COc1cc2nc(NC3CCN(C)CC3)nc(N3CCCN(C)CC3)c2cc1OC | . | ? | . | - | . | -
O=C(Nc1ccccc1C(F)(F)F)N1CCC2(CC1)Oc1ccccc1C(=O)N2Cc1ccccc1F | . | - | . | - | - | -
Cc1ccc2ccc3cc(C(=O)N4CCN(c5ccccc5)CC4)nc3c2[nH]1 | . | - | - | - | - | -
Cn1c2cc(C#N)sc2c2cnn(Cc3ccc(F)cc3)c(=O)c21 | . | - | - | - | . | -
Cc1occc1C(=O)NCc1ccco1 | - | - | ? | - | 31.6µM | ?
COc1ccc2oc(=O)c(-c3nc4ccc(C)cc4[nH]3)cc2c1 | . | - | - | - | - | -
COc1ccc(NC(=O)Nc2cn(CC(C)C)c(=O)c3ccccc23)c(OC)c1 | . | - | - | - | - | -
O=C(CSc1nnc(-c2ccco2)c(-c2ccco2)n1)Nc1ccccc1 | 35µM | ? | 2.8µM | 20µM | - | 5µM
Cc1ccc(CSc2nnc(SCC(=O)N/N=C/C=C/c3ccco3)s2)cc1 | - | - | ? | ? | 22µM | ?
NC(=O)CC(NC(=O)Cc1cccc2ccccc12)c1ccc(NC2CCN(Cc3ccccc3)CC2)c([N+](=O)[O-])c1 (configuration not stated) | - | - | - | - | 50µM | -
COc1ccccc1N1CCN(C(=O)c2cc3c(=O)n(Cc4cccnc4)ccc3nc2C)CC1 | . | - | - | - | - | -
O=C1C(=O)N(Cc2ccc(Cl)c(Cl)c2)c2ccccc21 | . | . | . | -[19.4 µM] | . | .
Cc1occc1C(=O)NCc1ccc(C(=O)O)o1 | - | - | 56.2µM | - | - | -
O=C1C(=O)c2cccnc2-c2ncccc21 | 18µM | . | . | . | . | .
O=C(O)CSc1c2c(nc3cc(C(=O)Nc4cccc(C(F)(F)F)c4)ccc13)CCC2 | -[11.6 µM] | - | 40µM | ? | ? | ?
COc1ccc(Cl)cc1NC(=O)CSc1nc(-c2ccco2)cc(C(F)(F)F)n1 | . | - | - | - | - | -
COc1ccccc1CNS(=O)(=O)c1ccc2[nH]cc(C(=O)O)c(=O)c2c1 | - | - | 3.2µM | 79µM | 28µM | ?
CC(=O)NC1C(=O)N(CCN2CCOCC2)c2ccc(F)cc21 (configuration not stated) | -[11.6 µM] | 50µM | ? | - | - | ?
SMILES | WRN helicase inh | FEN1 inhibitor | POLH inh | POLK inh | Pol beta inh | Pol iota inh
O=C(CSc1nc(-c2ccccc2)nc2c1Cc1ccccc1O2)N1CCCCC1 | . | - | - | - | - | -
CCC(=O)n1nc(-c2ccco2)nc1SCc1ccccc1 | - | - | - | - | 22µM | -
CSc1nc(C)c2c(n1)N(c1ccc(F)cc1)CC2 | - | - | - | - | - | -
COc1cc(/C=C2/SC(=S)NC2=O)ccc1OS(=O)(=O)c1ccc(C)cc1 | ? | 79µM | 28µM | - | 35µM | ?
COc1ccc(-c2cc(C(F)(F)F)nc(SCCC(=O)Nc3ccc(O)cc3)n2)cc1 | . | - | - | - | - | -
O=C1OCCC1Sc1nc2ccccc2c(=O)n1Cc1ccc(F)cc1 (configuration not stated) | - | - | ? | - | 25.1µM | ?
Cc1ccc(CN(Cc2cc3cc4c(cc3[nH]c2=O)OCCO4)Cc2nnnn2Cc2ccco2)cc1 | -[11.6 µM] | - | ? | 71µM | 28µM | 20µM
O=C(O)c1ccccc1-c1c2cc(Br)c(=O)c(Br)c-2oc2c(Br)c(O)c(Br)cc12 | . | . | . | 10µM | . | .
CCCCc1nn2c(=O)cc(COC(=O)c3cccc(Cl)c3)nc2s1 | . | - | - | - | - | -
N#Cc1c(Nc2ccccc2)sc(C(=O)c2ccccc2)c1N | - | - | - | - | - | -
CCOC(=O)c1cc(-c2ccccc2)n(CCCC(=O)Nc2cc(C)ccc2OC)c1C | . | - | - | - | - | -
Cc1cccc(NC(=O)C2CCCN(S(=O)(=O)c3cccc4nonc34)C2)c1C (configuration not stated) | . | - | - | - | - | -
C[N+](C)(C)c1ccc(/C=C2\C=Cc3ccccc32)cc1 | . | 35µM | . | - | . | -
COc1ccc(OC)c(CNC(=O)C(C)n2c(C)c3cnn(-c4ccccc4)c(=O)c3c2C)c1 (configuration not stated) | . | - | . | - | - | -
COc1cc(Cl)c(C)cc1NC(=O)CCCN1C(=O)C(c2ccccc2)Oc2cccnc21 (configuration not stated) | . | - | - | - | - | -
N#C/C(=C\c1ccc(O)c(O)c1)C(=O)N1CCCC1 | -[11.6 µM] | - | ? | - | - | ?
Cc1cc(C(=O)O)ccc1-n1c(C)cc(/C=C2\SC(=O)NC2=O)c1C | -[11.6 µM] | - | 50.1µM | - | ? | ?
COc1cccc(CNC(=O)c2ccc3c(=O)n4nc(Nc5ccccc5)sc4nc3c2)c1 | . | - | ? | - | - | -
CC(C)(C)c1cc(CN2CCN(CCO)CC2)cc(C(C)(C)C)c1O | - | - | - | - | 0.891µM | -
O=C(CCC(=O)c1cccs1)Nc1ccc(N2CCCCC2)cc1 | -[11.6 µM] | - | 89.1µM | ? | ? | ?
COc1ccc(/C=C2\SC(=S)N(CCC(=O)Nc3ccc(C(=O)O)cc3)C2=O)cc1OC | - | - | 32µM | - | ? | -
